# Data taken from PubChem BioAssay.
# Active and inactive are the calls of the source. Unless noted, the rule behind the calls is not given here.
# Assays:
# [1] = anti-His antibody binders, primary screen, artefact control for SMM control protein annotation, biochemical, small-molecule microarray, 635 nm fluorescence (AID 1128); settings: anti-His Alexa647 antibody binding, higher = more signal;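 note: score merges feature fluorescence with signal-to-noise for each printed compound spot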
# [2] = test system: Human papillomavirus type 1a E7 protein (residues 1-88); test: HPV1a E7 small-molecule binders, primary screen, biochemical, small-molecule microarray, residues 1-88, 635 nm (AID 1129); settings: small-molecule microarray binding, fluorescence 635 nm; higher = more signal
# [3] = target: Focal adhesion kinase 1 (Homo sapiens) (UniProt Q05397); test: small-molecule microarray binders of FAK, primary screen, biochemical, 635/667 nm fluorescence, BSA, DTT (AID 1130); settings: PTK2 binding, 635 nm fluorescence, higher = more signal;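 note: composite of spot emission at 667 nm and signal to noise over triplicate slides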
# [4] = test system: Fibrinogen (Alexa647-labelled); test: fibrinogen binders on compound microarrays, profiling panel, artefact control for SMM control-protein annotation, biochemical, small-molecule microarray, 635/667 nm fluorescence (AID 1131); settings: fibrinogen-A647 binding fluorescence, higher = more signal;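 note: z-score merges 667 nm fluorescence with per-spot signal-to-noise over triplicate slides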
# [5] = target: Follistatin (Homo sapiens) (UniProt P19883); test: follistatin binders on small-molecule microarrays, primary screen, biochemical, small-molecule microarray, 635/667 nm fluorescence (AID 1132); settings: FST binding, 635 nm fluorescence, higher = more signal
# [6] = target: Fibroblast growth factor 2 (Homo sapiens) (UniProt P09038); test: FGF2 binders on small-molecule microarrays, primary screen, biochemical, small-molecule microarray, 635/667 nm fluorescence (AID 1133); settings: small-molecule microarray binding, FGF2, fluorescence 635/667; higher = more signal
# [7] = mitochondrial membrane potential change in A549 cells, profiling panel, cell-based, JC-1 fluorescence, basal, 24 h, 100 nL (AID 1138); settings: higher = more signal;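 note: A549 lung adenocarcinoma cells under basal conditions with no added stimulus; test concentration not given here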
# Lefty1 = Lefty1 binders on small-molecule microarrays, primary screen, biochemical, small-molecule microarray, 635/667 nm fluorescence (AID 1139); settings: small-molecule microarray binding, fluorescence 635/667; higher = more signal
# [8] = test system: wheat germ agglutinin (Triticum aestivum), Alexa647-labelled; test: wheat germ agglutinin binders on compound microarrays, profiling panel, artefact control for SMM control-protein annotation, biochemical, small-molecule microarray, 635/667 nm fluorescence (AID 1140); settings: WGA-A647 binding, 635 nm fluorescence, higher = more signal;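 note: score merges 667 nm feature emission with signal to noise over triplicate slides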
# [9] = target: Luciferin 4-monooxygenase (Photinus pyralis) (UniProt P08659); test: firefly luciferase enzyme inhibitors, primary screen, biochemical, luminescence, purified enzyme, 2006 set (AID 1141); settings: SteadyGlo luminescence, 30 min, higher = more signal, called active from +8 up or from −8 down;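 note: cell-free assay with purified firefly luciferase at 100 ng per well in PBS; test concentration not given here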
# [10] = test system: Wnt5a (protein binding on small-molecule microarray); test: Wnt5a binders on small-molecule microarray, primary screen, biophysical, 635/667 nm fluorescence (AID 1142); settings: 635 nm fluorescence, higher = more signal;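 note: fluorescence read at 667 nm with signal to noise per printed feature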
# [11] = cell viability in Huh7 cells, primary screen, cytotoxicity control for HCV replication inhibitor project, CellTiter-Glo luminescence, basal, 48 h (AID 1143); settings: Huh7 HCV replicon, higher = more signal, called active from +8 up or from −8 down;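 note: Huh7 hepatoma cells carrying a hepatitis C replication reporter with no stimulus; test concentration not given here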
# [12] = P. aeruginosa biofilm formation inhibitors, primary screen, PAO1 strain, BacTiter-Glo luminescence, LB-PBS (AID 1144); settings: 12 h, higher = more signal
# [13] = CREB reporter modulators without forskolin, primary screen, cell-based, PC12, CRE-LacZ reporter, unstimulated (AID 1145); settings: no forskolin, luminescence, 4.5 h, higher = more signal, called active from +8 up or from −8 down
# [14] = CREB reporter modulators under forskolin, primary screen, cell-based, PC12, CRE-LacZ reporter, forskolin-stimulated (AID 1146); settings: luminescence, 4.5 h, higher = more signal, called active from +8 up or from −8 down;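 note: PC12 cells with 6xCRE LacZ reporter stimulated by forskolin 10 µM; beta-galactosidase reporter signal reflecting CREB driven transcription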
# [15] = target: Streptavidin (Streptomyces avidinii) (UniProt P22629); test: streptavidin binders on small-molecule microarray, primary screen, artefact control for SMM compound annotation, biophysical, 635/667 nm fluorescence (AID 1147); settings: streptavidin binding, higher = more signal;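 note: signal reflects streptavidin binding to arrayed compounds as a control protein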
# [16] = small-molecule binders of probe aInhba, primary screen, biochemical, small-molecule microarray, 635/667 nm fluorescence (AID 1148); settings: higher = more signal;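 note: score merges 667nm spot fluorescence with signal-to-noise for antibody binding to printed compounds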
# Torsin-1A (Homo sapiens) [17] = target: Torsin-1A (Homo sapiens) (UniProt O14656); test: torsin A binders from cell lysate, primary screen, small-molecule microarray, wild-type, 635/667 nm (AID 1149); settings: COS7 hTOR1A-WT lysate, 635 nm fluorescence, higher = more signal
# Torsin-1A (Homo sapiens) [18] = target: Torsin-1A (Homo sapiens) (UniProt O14656); test: small-molecule binders of mutant TOR1A in lysate, primary screen, cell lysate, small-molecule microarray, COS7 lysate, 635/667 nm fluorescence (AID 1150); settings: COS7 hTOR1A mutant lysate, 635 nm fluorescence, higher = more signal;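 note: score pools 667 nm emission and signal to noise measuring lysate protein binding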
# [19] = test system: Sonic hedgehog protein (Shh); test: small-molecule binders of Shh protein, primary screen, biochemical, small-molecule microarray, 635/667 nm fluorescence (AID 1151); settings: small-molecule microarray binding, 635 nm fluorescence; higher = more signal;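 note: Shh protein binding to compounds spotted on small-molecule microarray slides; score combines spot fluorescence intensity with signal-to-noise across triplicate slides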
# Streptavidin (Streptomyces avidinii), sequence (P22629 whole entry, looked up): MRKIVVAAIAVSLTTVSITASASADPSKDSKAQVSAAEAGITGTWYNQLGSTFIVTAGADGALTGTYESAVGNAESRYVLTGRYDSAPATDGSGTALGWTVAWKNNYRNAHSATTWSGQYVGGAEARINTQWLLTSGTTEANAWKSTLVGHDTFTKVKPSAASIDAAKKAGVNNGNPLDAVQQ
# Fibroblast growth factor 2 (Homo sapiens), sequence (P09038 whole entry, looked up): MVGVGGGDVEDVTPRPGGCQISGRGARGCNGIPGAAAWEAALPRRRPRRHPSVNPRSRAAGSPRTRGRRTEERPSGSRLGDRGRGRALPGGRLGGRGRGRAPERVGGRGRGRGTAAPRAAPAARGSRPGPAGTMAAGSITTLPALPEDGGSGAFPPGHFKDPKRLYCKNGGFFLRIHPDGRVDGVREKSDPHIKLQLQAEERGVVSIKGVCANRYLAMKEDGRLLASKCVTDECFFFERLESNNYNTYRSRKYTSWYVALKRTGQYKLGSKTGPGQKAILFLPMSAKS
# Luciferin 4-monooxygenase (Photinus pyralis), sequence (P08659 whole entry, looked up): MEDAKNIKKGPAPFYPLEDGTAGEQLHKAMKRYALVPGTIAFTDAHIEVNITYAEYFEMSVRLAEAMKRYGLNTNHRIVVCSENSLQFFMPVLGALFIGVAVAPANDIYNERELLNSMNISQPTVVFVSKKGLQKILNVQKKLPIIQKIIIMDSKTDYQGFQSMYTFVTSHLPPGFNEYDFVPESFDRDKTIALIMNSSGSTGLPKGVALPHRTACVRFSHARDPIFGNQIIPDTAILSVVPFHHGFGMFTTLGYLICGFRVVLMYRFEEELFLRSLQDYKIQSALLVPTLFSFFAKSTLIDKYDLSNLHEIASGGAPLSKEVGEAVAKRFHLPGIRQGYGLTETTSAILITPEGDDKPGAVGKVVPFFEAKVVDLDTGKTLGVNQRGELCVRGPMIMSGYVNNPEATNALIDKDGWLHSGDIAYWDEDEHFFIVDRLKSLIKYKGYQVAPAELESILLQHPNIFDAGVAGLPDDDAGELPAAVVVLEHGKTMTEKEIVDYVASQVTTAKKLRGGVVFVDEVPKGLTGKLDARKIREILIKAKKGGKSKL
# Torsin-1A (Homo sapiens), sequence (O14656 whole entry, looked up): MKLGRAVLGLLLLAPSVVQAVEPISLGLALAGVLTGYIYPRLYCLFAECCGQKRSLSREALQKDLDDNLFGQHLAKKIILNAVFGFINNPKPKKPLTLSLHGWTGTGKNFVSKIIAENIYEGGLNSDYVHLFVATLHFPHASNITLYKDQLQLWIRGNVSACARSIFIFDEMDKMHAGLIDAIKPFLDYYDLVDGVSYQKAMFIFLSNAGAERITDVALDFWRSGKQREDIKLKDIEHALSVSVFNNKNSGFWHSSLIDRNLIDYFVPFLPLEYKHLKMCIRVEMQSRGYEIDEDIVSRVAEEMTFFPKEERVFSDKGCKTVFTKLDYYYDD
# Follistatin (Homo sapiens), sequence (P19883 whole entry, looked up): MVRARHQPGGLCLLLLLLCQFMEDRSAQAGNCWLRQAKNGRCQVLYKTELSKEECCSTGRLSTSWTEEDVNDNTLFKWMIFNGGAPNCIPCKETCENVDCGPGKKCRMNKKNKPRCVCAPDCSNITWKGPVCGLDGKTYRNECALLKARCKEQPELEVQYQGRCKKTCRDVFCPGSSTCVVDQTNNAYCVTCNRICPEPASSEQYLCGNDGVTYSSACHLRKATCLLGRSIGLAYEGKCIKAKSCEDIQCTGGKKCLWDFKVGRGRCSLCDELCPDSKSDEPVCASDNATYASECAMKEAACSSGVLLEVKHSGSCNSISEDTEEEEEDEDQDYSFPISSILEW
# Focal adhesion kinase 1 (Homo sapiens), sequence (Q05397 whole entry, looked up): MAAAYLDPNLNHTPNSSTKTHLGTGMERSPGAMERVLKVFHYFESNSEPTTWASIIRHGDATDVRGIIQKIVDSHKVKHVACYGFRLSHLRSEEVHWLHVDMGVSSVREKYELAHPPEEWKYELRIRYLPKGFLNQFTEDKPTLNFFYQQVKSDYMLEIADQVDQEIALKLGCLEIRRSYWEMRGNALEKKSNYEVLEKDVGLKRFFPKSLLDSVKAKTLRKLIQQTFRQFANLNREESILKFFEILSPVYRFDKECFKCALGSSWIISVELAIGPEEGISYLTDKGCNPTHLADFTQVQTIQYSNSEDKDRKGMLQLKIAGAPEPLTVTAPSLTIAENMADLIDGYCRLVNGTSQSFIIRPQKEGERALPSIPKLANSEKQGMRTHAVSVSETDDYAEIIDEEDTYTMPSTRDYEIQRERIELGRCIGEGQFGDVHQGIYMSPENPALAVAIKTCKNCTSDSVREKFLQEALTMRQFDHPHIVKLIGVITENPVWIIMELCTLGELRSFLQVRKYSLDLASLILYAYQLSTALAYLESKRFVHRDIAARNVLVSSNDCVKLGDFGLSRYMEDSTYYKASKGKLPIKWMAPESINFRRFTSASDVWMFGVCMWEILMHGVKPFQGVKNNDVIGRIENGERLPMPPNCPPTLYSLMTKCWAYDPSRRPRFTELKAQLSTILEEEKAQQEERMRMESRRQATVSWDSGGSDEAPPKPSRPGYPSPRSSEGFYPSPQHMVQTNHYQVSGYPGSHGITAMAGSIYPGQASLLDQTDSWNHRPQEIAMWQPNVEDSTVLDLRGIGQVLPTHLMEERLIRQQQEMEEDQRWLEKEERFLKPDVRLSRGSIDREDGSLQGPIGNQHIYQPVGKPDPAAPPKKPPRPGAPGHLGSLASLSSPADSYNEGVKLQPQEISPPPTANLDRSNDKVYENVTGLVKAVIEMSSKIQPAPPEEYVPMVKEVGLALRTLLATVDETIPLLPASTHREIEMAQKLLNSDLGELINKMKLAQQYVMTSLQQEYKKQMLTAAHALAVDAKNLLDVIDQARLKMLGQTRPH
SMILES,composite z-score [1],composite z-score [2],composite z-score [3],composite z-score [4],composite z-score [5],composite z-score [6],z-score [7],composite z-score (Lefty1),composite z-score [8],z-score [9],composite z-score [10],z-score [11],z-score [12],z-score [13],z-score [14],composite z-score [15],composite z-score [16],composite z-score (Torsin-1A (Homo sapiens) [17]),composite z-score (Torsin-1A (Homo sapiens) [18]),composite z-score [19]
Cc1ccc(S[C@]2(C(=O)NCC(C)C)CC(=O)N(Cc3cc(C(F)(F)F)cc(C(F)(F)F)c3)[C@@H]2c2ccc(CO)cc2)cc1,0.63,-0.8,-0.261,-0.529,-0.0643,-0.205,-0.587,-0.866,-0.262,0.111 (inactive),0.226,0.52 (inactive),-0.846 (inactive),-0.0781 (inactive),1.02 (inactive),-0.342,0.652,0.234,0.118,0.391
CCCCCCc1nc(-c2ccc(-c3ccc(Cl)c(Cl)c3)o2)c(C)c2c1[Si](C(C)C)(C(C)C)OC2,-0.0923,-0.634,-0.0899,-0.086,-0.0705,-0.773,-0.838,0.268,-0.328,-2.67 (inactive),-0.412,-5.66 (inactive),-1.17 (inactive),0.236 (inactive),0.246 (inactive),0.0199,-0.0933,-0.782,0.0515,0.14
CN1C(=O)C2C=CC(C(O)c3ccc(F)cc3)N(N(c3ccccc3)c3ccccc3)C2C1=O (stereo not given),0.202,0.619,0.0202,-1.13,0.605,-0.615,0.351,-0.128,0.296,0.0492 (inactive),-0.0512,0.319 (inactive),-0.0417 (inactive),-0.708 (inactive),0.677 (inactive),0.453,0.0047,-0.182,0.361,-0.647
C=C(CCCC)/C(=C/C[C@H](OC(C)=O)c1ccc(OCCO)cc1)c1cnc2ccccc2c1,0.91,0.78,-0.115,0.387,0.735,0.623,0.649,1.15,0.869,-0.126 (inactive),0.0824,-1.76 (inactive),-0.829 (inactive),2.59 (inactive),1.08 (inactive),0.535,-0.0087,1.27,0.671,1.8
O=C(NC1CC1)[C@@H]1c2ccccc2C(=O)N(Cc2cc(F)cc(C(F)(F)F)c2)[C@H]1c1ccc(CO)cc1,1.23,-0.454,0.315,-0.399,0.542,-0.258,0.739,-0.396,0.569,-0.124 (inactive),0.518,-0.335 (inactive),-0.435 (inactive),0.001 (inactive),0.162 (inactive),-0.685,-0.0468,0.517,0.543,-0.296
O=C(CS)NCCCCCNC(=O)[C@H]1C[C@H]2C(=O)NCC(=O)N2[C@H]1c1cccc(OCCO)c1,-0.0298,-0.864,0.319,0.0186,0.952,0.399,-0.0613,-0.0561,-0.347,0.76 (inactive),-0.341,-0.466 (inactive),-0.218 (inactive),-1.48 (inactive),0.0277 (inactive),-1.05,-0.217,-0.181,-0.0418,0.27
COCCOC(=O)N1C(=O)[C@@]2(c3cc(C#CC4(O)CCCCCC4)ccc31)[C@H](c1ccccc1OCCO)N1[C@H](c3ccccc3)[C@H](c3ccccc3)OC(=O)[C@H]1[C@@H]2C(=O)N1CCc2cc(OC)c(OC)cc2C1,2.27,1.23,0.669,0.895,0.653,0.461,-0.932,0.8,0.632,-0.022 (inactive),0.305,-3.17 (inactive),-0.665 (inactive),-1.29 (inactive),1.03 (inactive),0.738,-0.0496,0.0651,0.336,1.11
CCCCC(=C=CC[C@@H](O)c1ccc(CO)o1)CCO,1.05,0.0355,-0.347,-0.313,1.14,1.13,0.622,1.08,0.55,-2.51 (inactive),0.136,-0.0181 (inactive),-0.748 (inactive),2.69 (inactive),-1.19 (inactive),-0.419,0.185,0.867,0.359,1.37
O=C1O[C@H](c2ccccc2)[C@H](c2ccccc2)N2[C@H]1[C@@H](C(=O)N1CCN(c3ncccn3)CC1)[C@]1(C(=O)Nc3ccc(C#CC4=CCCCC4)cc31)[C@H]2c1ccccc1OCCO,1.5,1.18,0.543,0.916,1.34,1.3,-1.01,1.16,1.07,-0.662 (inactive),0.406,-3.34 (inactive),-0.869 (inactive),-0.581 (inactive),-0.111 (inactive),0.895,0.772,0.0637,0.0096,1.79
CC#CC(=O)Oc1ccc(Br)cc1C=CC(=O)OCC,-0.179,1.06,0.167,-0.382,0.233,-0.0698,-0.817,0.0606,0.665,-0.39 (inactive),-0.0465,-2.98 (inactive),0.0278 (inactive),1.81 (inactive),32.2 (active),0.119,0.248,-0.0177,-0.329,0.247
